# Cruzain Triton = qHTS Assay for Promiscuous and Specific Inhibitors of Cruzain (with detergent); purified cruzain, Z-FR-AMC fluorescence, 0.01% Triton; Potency, µM, for the others: max response, negative = inhibition, most hits filed as inhibitors; 200,000 tested, 0.43% active; AID 1478, 2009;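 note: plate controls were neutral wells for no effect and buffer without enzyme for full effect; nearly all actives have a fitted effect of over 40% in size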
# Target sequence (P25779 123-467 limits assumed): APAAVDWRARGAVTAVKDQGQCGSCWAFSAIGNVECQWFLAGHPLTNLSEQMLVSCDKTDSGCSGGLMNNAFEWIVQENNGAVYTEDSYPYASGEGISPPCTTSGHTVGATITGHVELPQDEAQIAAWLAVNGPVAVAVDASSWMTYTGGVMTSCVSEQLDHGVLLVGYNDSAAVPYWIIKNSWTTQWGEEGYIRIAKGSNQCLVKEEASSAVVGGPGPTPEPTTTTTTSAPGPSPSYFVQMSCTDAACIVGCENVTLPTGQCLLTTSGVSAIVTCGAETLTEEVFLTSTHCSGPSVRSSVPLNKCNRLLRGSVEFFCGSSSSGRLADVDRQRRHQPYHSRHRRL
#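 Steps: dispense cruzain (1.5 nM final) in acetate buffer pH 5.5 with DTT and 0.01% Triton X-100; pin-transfer compounds; incubate 15 min RT; add Z-FR-AMC (2 uM final); read fluorescence every 30 s, using the 60 s intensity change.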
# Cruzain inh noDet = qHTS Assay for Promiscuous and Specific Inhibitors of Cruzain (without detergent); Cruzipain (Trypanosoma cruzi), P25779; Potency, µM, inactives show max response, negative = inhibition, actives largely listed as inhibitors; 200,000 tested, 2.3% active; purified cruzain, Z-FR-AMC fluorescence, no detergent; AID 1476, 2009;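 note: plate controls were enzyme without inhibitor for no effect and buffer without enzyme for full effect; nearly all actives have a fitted effect of over 40% in size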
#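 Detergent-free condition (0.00005% Triton X-100) in acetate buffer pH 5.5 with DTT. 1.5 nM enzyme and compound were pre-mixed 15 min, then 2 uM Z-FR-AMC substrate added; reaction progress from fluorescence change between first and third reads (60 s).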
# An asterisk follows results filed as active; u = inconclusive; ! = a repeat was not active. Rows were chosen to be rich in hits. Some 2.6% of all compounds tested hit in one or more screens of this group. Calls come from the whole dose curve; as a rule, active = well fitted curve in the direction sought with a large enough effect; inconclusive = small, poorly fitted or top-dose-only effect, or another doubt; inactive = no such curve, though single readings can be large; an effect the other way counts as inactive or inconclusive. Potency is the fitted concentration of half-maximal effect.
SMILES,Cruzain Triton,Cruzain inh noDet
CCOC(=O)C1=C(CP(=O)(c2ccccc2)c2ccccc2)NC(=O)NC1c1ccc(OC)cc1 (stereo not given),-3%,-1%
CCOC(=O)c1sc(NC(=O)COC(=O)CNC(=O)C2CCCCC2)c(C(=O)OCC)c1C,2.2µM*,-29%
CCCSc1nnc2c(n1)OC(c1cccn1C)N(C(C)=O)c1ccccc1-2 (stereo not given),3%,8%
CCOc1cc2[nH]c(=O)n(CCCCC(=O)NC3CCCCCC3)c(=O)c2cc1OCC,3%,6%
O=C(NCCCN1CCN(c2ccc(F)cc2)CC1)c1ccc2nc(CCc3ccccc3)oc2c1,0%,-4%
O=C(c1ccc2c(c1)OCO2)[C@@H]1[C@@H]2C(=O)N(C3CCCCC3)C(=O)[C@@H]2C2c3ccccc3C=CN21 (stereo not given in full),-2%,20µM*
Cc1ccc(C)c(CN2C(=O)c3ccccc3S(=O)(=O)c3ccc(C(=O)N4CCN(C)CC4)cc32)c1,1%,1%
CCOC(=O)c1c(C)c(C(=O)N2CCN(C(=O)c3ccco3)CC2)c(C)n1C,2%,11%
O=C1c2cccc3cccc(c23)C(=O)N1c1ccc2ncccc2c1,18µM*,u
Cc1ccnc(SCC(=O)Nc2oc(-c3ccccc3)c(-c3ccccc3)c2C#N)n1,-1%,u
CC(=O)Nc1ccc(S(=O)(=O)N2CCN(CC(=O)NC3CCCC3)CC2)cc1,6%,0%
Cc1ccc(C)c(CN2C(=O)c3ccccc3S(=O)(=O)c3ccc(C(=O)N4CCCC4)cc32)c1,-2%,u
N/C(=N\OC(=O)CCCN1C(=O)c2ccccc2C1=O)c1ccc(Cl)cc1,-2%,1%
COc1ccc(O)c(/C=N/NC(=O)c2ccc(OCc3cccc(Br)c3)cc2)c1,-4%,7.9µM*
COc1ccc(/C=C2/C(=O)N(c3nc4ccccc4s3)N=C2CSc2ccc(Cl)cc2)cc1,-8%,3.2µM*
O=C(NCc1ccc2c(c1)OCO2)c1ccc2c(c1)N(Cc1ccccc1F)C(=O)c1ccccc1S2,-1%,u
C=CCNc1ncnc2c1[nH]c1ccc(C)cc12,-21%,-18%
Cc1ccc(C)c(OCCCC(=O)Nc2nccs2)c1,-3%,-9%
COc1ccccc1CNc1ncnc2c1c(-c1ccccc1)cn2-c1ccc(Br)cc1,-1%,7.9µM*
O=c1c2ccccc2c(C=Nc2ccc(S(=O)(=O)N3CCCCC3)cc2)c(O)n1-c1ccc(Cl)cn1,4%,7.9µM*
COc1cc(C)nc(N2CCCC(C(=O)Nc3cccc(Cl)c3C)C2)n1 (stereo not given),9%,17%
Nc1nc(NCc2ccccc2)nc(Nc2cccc(F)c2)c1[N+](=O)[O-],6%,32µM*
CCCCn1c(SCC(=O)NCc2ccco2)nc2cc(S(N)(=O)=O)ccc21,0%,0%
O=C(Nc1ccc(OC(=O)c2ccccc2)c(-c2nc3ccccc3s2)c1)c1ccccc1,-1%,7.9µM*
Cc1ccc(-c2cn(-c3cccc(Cl)c3)c(S(=O)(=O)CC(=O)Nc3cccc(C)c3)n2)cc1,-21%,16µM*
SMILES,Cruzain Triton,Cruzain inh noDet
O=C(NCc1ccccn1)c1ccc([N+](=O)[O-])cc1,-2%,-9%
CCOC(=O)c1sc2ccccc2c1S(=O)(=O)N1CCN(c2cc(C)ccc2C)CC1,-4%,20µM*
Cc1cc(C)c2sc(NNC(=O)c3ccc(S(=O)(=O)N4CCc5ccccc5C4)cc3)nc2c1,4%,6.3µM*
CN(C)S(=O)(=O)c1cccc(NC(=O)c2cc(-c3cccs3)nc3ccccc23)c1,-4%,16µM*
N#C/C(=C\c1ccc(OC(=O)c2ccc(Cl)s2)cc1)c1nc2ccccc2[nH]1,-25%,4µM*
COc1cc(OC)cc(-c2nnc(SCC(=O)NCc3cccs3)o2)c1,2%,1%
Cc1ccc(S(=O)(=O)Nc2ccc3c(c2)CCC3)cc1,-13%,-6%
O=P(O)(O)c1ccccc1OCc1ccccc1,2%,-3%
O=C(CSc1nnc(-c2cccs2)o1)c1cccs1,3%,-1%
Cc1cc(C)c(S(=O)(=O)NCC(c2ccc(N(C)C)cc2)N2CCc3ccccc32)c(C)c1 (stereo not given),-2%,20µM*
CCNc1ncc2nc(-c3ccc(Cl)cc3)c(=O)n(Cc3cccs3)c2n1,0%,5%
Cc1ccc(-n2ncc3c(=O)[nH]c(SCC(=O)N4CCN(c5ccccc5)CC4)nc32)cc1,1%,25µM*
Cc1nnc(NC(=O)CSc2nc3ccccc3o2)s1,2%,-13%
O=C1c2cccc3cccc(c23)C(=O)N1c1nccs1,-4%,6%
CN(C)CCCNCCCCNC(=O)/C=N/O,6%,8%
CCCCOC(=O)n1c(SCC(=O)N(C)C)nc2ccccc21,-2%,u
O=C(NC(=S)NNS(=O)(=O)c1ccccc1)c1ccc([N+](=O)[O-])cc1,u,10µM*
Cc1ccc(NC(=O)Cn2c(=O)n(CC(=O)NCCc3ccccc3)c(=O)c3ccccc32)cc1C,-1%,-8%
O=C(NCCc1c[nH]c2ccccc12)C(=O)NCC1OCCCN1S(=O)(=O)c1ccccc1 (stereo not given),-4%,25µM*
C/C(=N\NC(=O)COc1ccc(C(C)(C)C)cc1)c1cc2ccccc2o1,-10%,14%
O=[N+]([O-])c1ccc(Nc2ccccc2)cc1,-10%,-11%
Cc1ccc2c(c1)CCCN2C(=O)c1ccc2c(c1)OCO2,-3%,6%
O=C(NC(=S)NNS(=O)(=O)c1ccccc1)c1ccccc1[N+](=O)[O-],-17%,-15%
CCc1ccccc1Nc1nn2c(=O)c3ccc(C(=O)NCc4ccccc4OC)cc3nc2s1,-4%,13µM*
CCCc1nnc(NC(=O)Nc2ccccc2Cl)s1,-2%,-12%
SMILES,Cruzain Triton,Cruzain inh noDet
COc1cc2c(cc1O)CC1c3c(cc(O)c(OC)c3-2)CCN1C (stereo not given),-4%,32µM*!
CCOC(=O)c1c(NC(=O)COC(=O)Cn2c(C(F)(F)F)nc3ccccc32)sc(C)c1C,-6%,-4%
N#Cc1cccc(NC(=O)C2CCN(c3cnccn3)CC2)c1,3%,10%
CCn1c2ccccc2c2cc(/C=N/n3c(C)nnc3C)ccc21,-16%,u
O=C(O)c1cc2c(s1)-c1ccccc1CC2,-1%,-4%
CC(C)(C)C1CCC(=NNC(=O)CC(=O)NCc2ccccc2)CC1 (stereo not given),-1%,1%
CCC/C=C(\CCC)C(NS(=O)(=O)c1ccc(Cl)cc1)c1ccc(C(=O)OC)cc1 (stereo not given),-7%,-29%
CCOC(=O)CSc1nc2cc(C(=O)NCc3ccco3)ccc2c(=O)n1-c1ccc(F)cc1,-1%,10µM*
O=C(Nc1ccc(Br)cc1)c1cc(-c2cccs2)nc2ccccc12,-6%,-2%
CCC(=O)Nc1ccc(C(=O)NNC(=O)C(c2ccccc2)c2ccccc2)cc1,-2%,u
COc1ccc(Nc2nc(-c3cc4cccc(OC)c4oc3=O)cs2)cc1,0%,u
COc1cccc(C(=O)Nc2cc3cc(OC)ccc3oc2=O)c1,1%,-1%
COc1ccc(CC(=O)Nc2nc(-c3cccc([N+](=O)[O-])c3)cs2)cc1,1%,20µM*
CC(C)(C)OC(=O)N/N=C/c1ccc(N2CCOCC2)s1,-5%,8%
O=C(COC(=O)CNC(=O)C1CCCCC1)Nc1ccc(Cl)cn1,6.3µM*,6.3µM*

# Screening results as filed in PubChem BioAssay.
